Source: PubChem (Broad Institute)
The full list was thinned out, with hits kept by preference.
CD40 NFkB inh – CD40 pathway inhibition in BL2 cells; BL2 NF-kB luciferase reporter, CD40L-induced, 4 h; inhibition, % at 10 µM; hit rate 0.94% among 83,000; AID 1053188;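 active means mean inhibition of at least 50% with a set share of replicates also reaching that level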;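 further: 0% = neutral control wells and 100% = IKK inhibitor VII at 50 µM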
The depositor's hits bear a star; ! = a repeat was not active; [ ] = dose if it differs, or a comment.

SMILES	CD40 NFkB inh
CN1C(=O)c2cc(NC(=O)C3CCCC3)ccc2OC[C@H]2O[C@@H](CC(=O)NCc3ccccc3F)CC[C@H]21	-7
O=C(C[C@@H]1C=C[C@H](NC(=O)c2cnccn2)[C@@H](CO)O1)NCc1ccccc1F	0[25 µM]
COc1ccc(C(=O)/C=C/C(=O)N(CC(=O)NC2CCCCC2)Cc2ccccc2)c(O)c1	105*
c1ccc2[nH]c(-c3cscn3)nc2c1	-58
Cn1c(NCc2c(O)ccc3ccccc23)nc2ccccc21	-12
C[C@@H]1CCCCO[C@@H](CN(C)S(=O)(=O)c2cn(C)cn2)[C@H](C)CN([C@@H](C)CO)C(=O)c2cc(N(C)C)ccc2O1	-9[25 µM]
CO[C@@H]1CN(C)C(=O)c2cc(NC(=O)NC3CCCCC3)ccc2OC[C@H](C)N(CC2CCOCC2)C[C@@H]1C	-2[25 µM]
O=C(NCC(F)(F)F)[C@H]1[C@H](CO)[C@H]2Cn3c(cccc3=O)[C@H]2N1C(=O)c1ccccc1F	8[25 µM]
COC(=O)N(C)C[C@H]1OCc2ccccc2-c2ccccc2C(=O)N([C@@H](C)CO)C[C@@H]1C	-10
Cc1ccc(Nc2ncccc2C(=O)O)cc1C	-63
COc1ccc(N2CCN(C(=O)Cn3c(=O)[nH]c4ccccc4c3=O)CC2)cc1	29*
O=C(C1CCCC1)N1CC(=O)N2[C@H](CO)[C@@H](c3ccc(C#CCc4ccccc4)cc3)[C@@H]2C1	39
Cc1ccc(-c2cc(C(=O)N3CC(C)OC(C)C3)c3ccccc3n2)o1 (stereo not given)	114*
CCCCCCCCCCCCCCCC(=O)C1C(=O)OC(CO)C1=O (stereo not given)	-13[25 µM]
COc1cccc(NC(=O)N2[C@@H]3CNC[C@H]2C3c2ccc(/C=C/c3ccccc3)cc2)c1 (stereo not given in full)	60*!
Nc1nc2ccccc2n1/N=C/c1ccc2c(c1)OCO2	-83
O=C1CC(=O)OC(c2ccc([N+](=O)[O-])cc2)O1	86*
CC(C)C(NC(=O)CN1C(=O)c2ccccc2S1(=O)=O)C(C)C	-1
COc1cccc(NC(=O)N2CC(=O)N3[C@H](CO)[C@@H](c4ccc(C#CCC5CCCC5)cc4)[C@@H]3C2)c1	23[25 µM]
O=C1Nc2ccccc2CCc2ccccc21	3
CC[C@H]1C/C=C\C[C@H](C(C)C)NC(=O)CCC(=O)N1	-17[25 µM]
C[C@H](CO)N1C[C@H](C)[C@H](CN(C)CC2CCCCC2)OCCCC[C@H](C)Oc2ccc(NC(=O)Nc3ccc(C(F)(F)F)cc3)cc2C1=O	76*[25 µM]
NC(=O)c1ccc(C23CC4CC(CC(C4)C2)C3)o1	-1
CCCNC(=O)N1CC2(C1)[C@H](c1ccccc1)[C@@H](CO)N2CC1CCOCC1	-6[25 µM]
COc1ccc2c3c([nH]c2c1)[C@H](CO)N(C(=O)Nc1ccc(F)cc1)CC31CCN(C(=O)c2ccccc2F)CC1	60*[25 µM]
SMILES	CD40 NFkB inh
N#C[C@@H]1[C@@H](c2ccc(-c3cccc(F)c3)cc2)[C@@H](CO)N1S(=O)(=O)c1cccc(F)c1	-12
CO[C@H]1CN(C)C(=O)c2cc(NC(=O)Nc3cc(F)ccc3F)ccc2OC[C@H](C)NC[C@@H]1C	-3[25 µM]
N#C[C@@H]1[C@@H](c2ccc(C#Cc3ccccc3F)cc2)[C@@H](CO)N1C(=O)C1CC1	0
O=C(COC(=O)c1cccs1)c1ccc2ccccc2c1	-83
CN1C(=O)c2cc(NC(=O)c3ccc(F)cc3)ccc2OC[C@@H]2O[C@@H](CC(=O)NCC3CCCCC3)CC[C@H]21	-1
CO[C@H]1CN(C)C(=O)c2cc(NC(=O)c3cnccn3)ccc2OC[C@H](C)NC[C@H]1C	-4[25 µM]
C[n+]1c2n(c3ccccc31)N=C(c1ccccc1)CS2	15
CN(C)C(=O)c1ccc(-c2ccc3n(c2=O)C[C@@H]2[C@@H](CO)[C@H](C(=O)NCCc4ccccc4)N[C@H]32)cc1	-6[25 µM]
CC(C)NC(=O)N(C)C[C@@H]1OCc2ccccc2-c2ccccc2C(=O)N([C@@H](C)CO)C[C@H]1C	-15
CCS(=O)(=O)N1CC(=O)N2[C@@H](CO)[C@H](c3ccc(-c4cccc(F)c4)cc3)[C@@H]2C1	-6
c1c2c(cc3sc(N4CCOCC4)nc13)OCCO2	87*
N#C[C@@H]1[C@@H](c2ccc(C#Cc3ccc(F)cc3)cc2)[C@H](CO)N1C(=O)C1CCC1	1[25 µM]
COC(=O)c1ccccc1NC(=O)c1noc2c1CCCC2	-15
C[C@@H]1CN([C@H](C)CO)C(=O)c2cc(NC(=O)Nc3ccc(F)cc3)ccc2O[C@@H](C)CCCCO[C@H]1CN(C)Cc1ccccc1	40
O=C1C[C@@H](c2ccccc2)C(=O)N[C@@H](c2ccccc2)C/C=C\C[C@H](c2ccccc2)N1	-10[25 µM]
Cc1nc(-c2ccc(F)cc2)c(CC(=O)N(C)CC(=O)Nc2ccc(Br)cc2C)s1	92*
Cc1noc(C)c1NC(=O)N(C)C[C@@H]1OCc2ccccc2-c2ccccc2C(=O)N([C@H](C)CO)C[C@H]1C	-8[25 µM]
O=C(CC(F)(F)F)N1C[C@H]2[C@@H](c3ccccc31)[C@H](CO)N2C(=O)C1CC1	-4
COc1ccccc1C#Cc1ccc([C@@H]2[C@@H](C#N)N(C(=O)C3CCCCC3)[C@@H]2CO)cc1	-1
O=C1CCCn2cc(nn2)COC[C@@H](Cc2ccccc2)N1	-2
O=C(c1cccs1)N1CCN(c2nc3ccccc3s2)CC1	-19
Nc1nnc(CCOc2ccc(Cl)cc2)s1	-4
N#CC1(NC(=O)COC(=O)c2ccc(Cl)nc2)CCCCC1	3
CO[C@@H]1CC[C@@H]2CCOc3ccc(C#N)cc3C(=O)N(C)C[C@H](c3ccccc3)CC(=O)N(C)C[C@@H]1O2	-3[25 µM]
Cc1cccc(NC(=O)COc2ccc3c(c2)CCC3)n1	-47
SMILES	CD40 NFkB inh
O=[N+]([O-])c1ccc(O)c(Nc2ncnc3ccccc23)c1	0
CCCC(=O)Nc1cc(-c2nn(C)c(=O)c3ccccc23)ccc1N1CCCCC1	1
CCCNC(=O)N1CC(=O)N2[C@H](CO)[C@H](c3ccc(C#CCC4CCCC4)cc3)[C@@H]2C1	17[25 µM]
O=c1[nH]c(=O)n(C2CCCO2)cc1F (stereo not given)	2
CC1(C(=O)Nc2ccccc2Br)CCN1C(=O)Cc1ccc(Cl)cc1Cl (stereo not given)	1
COc1ccc(C(=O)[C@H]2[C@H]3C(=O)N(c4ccccc4)C(=O)[C@H]3C3C=CC=NN32)cc1 (stereo not given in full)	-45
O=C(COc1ccc2c(c1)OCO2)Nc1nccs1	47*
c1ccc(-n2nnc3c(N4CCOCC4)ncnc32)cc1	68*
N#C[C@H]1[C@H](c2ccc(C#Cc3ccccc3F)cc2)[C@@H](CO)N1C(=O)C1CC1	50*[25 µM]
N#C[C@H]1[C@@H](c2ccc(C3=CCCC3)cc2)[C@H](CO)N1C(=O)c1cccc(F)c1	-4
CO[C@@H]1CN(C)C(=O)c2cc(NC(=O)Nc3c(C)noc3C)ccc2OC[C@@H](C)N(C(=O)Nc2cccc(Cl)c2)C[C@H]1C	-2
Nc1ncnc2c1ncn2CCNCCc1ccccc1	0
Cc1ccc(S(=O)(=O)N(C)C[C@H]2OCc3ccccc3-c3ccccc3C(=O)N([C@H](C)CO)C[C@@H]2C)cc1	14
CC(=O)N1[C@@H]2CN(S(C)(=O)=O)C[C@H]1C2c1ccc(-c2ccc(F)cc2)cc1 (stereo not given in full)	-4
C[C@@H]1CN([C@H](C)CO)C(=O)c2c(c3ccccc3n2C)-c2ccccc2CO[C@H]1CN(C)Cc1cccc(O)c1	9
O=C1C=CC(=O)N1CCCCCCCCCCN1C(=O)C=CC1=O	110*
